Experimental data reported in PubChem BioAssay AID765 (NMMLSC, 2007).
Active and inactive are the calls of the source. Rule as the data show it: active = inhibition above about 31%; inactive = the rest.

What follows are compounds tested against N-formyl peptide receptor 2 (Homo sapiens) (UniProt P25090) (assay: human FPR2 ligand displacement single-point screen – cell-based, flow cytometry, single concentration (AID 765)). Conditions: FPRL1-expressing cells, fluorescent ligand binding inhibition, active compounds read high; at 5.1 µM unless noted.
N-formyl peptide receptor 2 (Homo sapiens), sequence (P25090 whole entry, looked up): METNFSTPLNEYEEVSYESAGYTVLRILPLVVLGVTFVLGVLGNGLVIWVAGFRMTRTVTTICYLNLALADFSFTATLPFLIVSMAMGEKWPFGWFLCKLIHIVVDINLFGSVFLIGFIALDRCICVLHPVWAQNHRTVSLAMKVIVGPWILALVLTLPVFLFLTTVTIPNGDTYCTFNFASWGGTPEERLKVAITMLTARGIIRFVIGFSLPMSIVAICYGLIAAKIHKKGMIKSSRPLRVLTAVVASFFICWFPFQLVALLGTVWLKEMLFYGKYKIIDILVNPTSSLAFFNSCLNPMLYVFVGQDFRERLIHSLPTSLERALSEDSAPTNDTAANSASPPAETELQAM

inhibition, inactive:
CC(C)(C)OC(=O)N1CCN(c2nc(-c3ccccc3)c3cc(Br)ccc3n2)CC1 -2.1% [at 4.7 µM]
CCOC(=O)N1CCN(c2nc(-c3cccc(OC)c3)cc(C(F)(F)F)n2)CC1 -16.3% [at 5.4 µM]
O=C(O)/C=C\C(=O)N1CCN(c2nc(-c3ccccc3)c3cc(Br)ccc3n2)CC1 15.8% [at 4.8 µM]
